This is an account of results in publication PMC12751014, “Non-Catalytic Inhibitors of the p38/MK2 Interface: Repurposing Approved Drugs to Target Neuroinflammation in Alzheimer’s Disease” (Journal of Medicinal Chemistry, 2025).

Structures are written as SMILES. About 50 (3%) of roughly 1,900 compounds showed an effect of 50% or more. Only a selection was taken, and strong results are over-represented in it overall.

Sequence of p38/MK2 protein–protein interaction (VF-p38α / GST-MK2) (Q16539 2-360 limits assumed): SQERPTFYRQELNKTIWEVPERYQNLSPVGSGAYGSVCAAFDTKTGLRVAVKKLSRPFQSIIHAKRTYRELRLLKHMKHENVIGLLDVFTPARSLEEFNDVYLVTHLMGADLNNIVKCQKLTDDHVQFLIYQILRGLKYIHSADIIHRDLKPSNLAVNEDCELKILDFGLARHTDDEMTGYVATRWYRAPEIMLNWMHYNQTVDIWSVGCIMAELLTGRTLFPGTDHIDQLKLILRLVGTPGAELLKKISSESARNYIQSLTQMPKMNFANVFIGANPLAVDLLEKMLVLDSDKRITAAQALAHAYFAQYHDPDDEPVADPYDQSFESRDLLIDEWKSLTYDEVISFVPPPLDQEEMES

The target in the experiment is p38/MK2 protein–protein interaction (VF-p38α / GST-MK2) (Homo sapiens, UniProt Q16539). Put plainly: primary screen, percent of control activity; higher = less effect of the substance. Also noted: species or system HEK293T cell lysate transfected with VF-p38α and GST-MK2; unclear (methods say 'quintuplet replicates'). The procedure:
The TR-FRET assay was conducted in a 1536-well plate (Corning, catalog no. 3724) with HEK293T cell lysate transfected with VF-p38α and GST-MK2. Cell-lysate concentration was optimized with a titration experiment. Anti-Flag-Tb and anti-GST-d2 antibodies (Revvity, catalog no. 61FGBTLB) were used to couple p38α and MK2, respectively. A multiple-drop Combi dispenser (Thermo Scientific) combined reaction mixtures in quintuplet replicates. The TR-FRET signals were measured using a BMG Labtech PHERAstar FSX plate reader and normalized to the percent of DMSO control.
`CN1CCc2cccc3c2C1Cc1ccc(O)c(O)c1-3.CN1CCc2cccc3c2C1Cc1ccc(O)c(O)c1-3.Cl.Cl.O` (stereo not drawn) gave a Pct of control of 44.4%.

The compound `COc1cc2nc(N3CCN(C(=O)C4CCCO4)CC3)nc(N)c2cc1OC.Cl.O.O` (stereo not drawn) gave a Pct of control of 23.3%. `Cc1cc(=O)[nH]c(=S)[nH]1` displayed a Pct of control of 101%. Consider `O=P1(NCCCl)OCCCN1CCCl` (stereo not drawn), for which the Pct of control came out at 91.1%. Then `Cc1onc(-c2ccccc2)c1-c1ccc(S(N)(=O)=O)cc1`, with 91.8%. Then `NC(=O)Nc1cc(-c2cccc(F)c2)sc1C(=O)NC1CCCNC1` (stereo not drawn), with 74.3%; and `Cl.c1ccc2c(CC3=NCCN3)cccc2c1`, with 94.8%. Then `COc1cc(C(C)=O)ccc1O`, with 90.4%; and `O=C1Nc2ccc(I)cc2C1=Cc1cc(Br)c(O)c(Br)c1`, with 43.6%; and `CC(C)c1onc(-c2c(Cl)cccc2Cl)c1COc1ccc(C=Cc2cccc(C(=O)O)c2)c(Cl)c1`, with 16.5%.

`S=c1nc[nH]c2nc[nH]c12` showed a Pct of control of 126%. On to `COC1C=CC=C(C)C(=O)NC2=CC(=O)C(NCCN(C)C)=C(CC(C)CC(OC)C(O)C(C)C=C(C)C1OC(N)=O)C2=O.Cl` (stereo not drawn), for which the Pct of control amounted to 96.9%. For the compound `O=c1cc[nH]c(=S)[nH]1`, the Pct of control is 98.2%.

Turning to `Cc1ccc(C(=O)N(CCCN)C(c2nc3cc(Cl)ccc3c(=O)n2Cc2ccccc2)C(C)C)cc1` (stereo not drawn), the Pct of control amounted to 97.1%. Then `COc1c(C)cnc(Cn2cnc3c(Cl)nc(N)nc32)c1C`, with 111%. Then `COc1ccc2cccc(CCNC(C)=O)c2c1`, with 90.6%. As to `Cc1coc2c1C(=O)C(=O)c1c-2ccc2c1CCCC2(C)C`, the Pct of control worked out at 79.4%.

For `CC1=NN(c2ccc(C(=O)O)cc2)C(=O)C1=Cc1ccc(-c2cc(C)c(C)cc2[N+](=O)[O-])o1`, the Pct of control is 18%. `COc1cc2nccc(Oc3ccc(NC(=O)C4(C(=O)Nc5ccc(F)cc5)CC4)cc3)c2cc1OC` yielded a Pct of control of 70.5%. As for `CCOC(=O)[C@H](CCc1ccccc1)N[C@H]1CS[C@H](c2cccs2)CN(CC(=O)O)C1=O.Cl`, the figure is 77.1%; as for `CN1CCN(C2CCN(C(=O)Nc3cc(Oc4ccc(NC(=O)C5(C(=O)Nc6ccc(F)cc6)CC5)c(F)c4)ccn3)CC2)CC1`, 46.1%; as for `Cc1ccc(Sc2cncc3sc(C(N)=O)cc23)cc1`, 96.8%. In the case of `O=c1c2ccccc2nc2n1CCc1c-2[nH]c2ccccc12`, the Pct of control was determined as 100%.

As for `O=C(c1cncc(Br)c1)N1CCC(N2CCCC2)CC1`, the Pct of control was 85.2%. Turning to `COc1ccc(S(=O)(=O)N(C(C)=O)c2ccccc2C=Cc2cc[n+]([O-])cc2)cc1`, the Pct of control amounted to 89.4%.

As for `COc1ccc2nc([S@@+]([O-])Cc3ncc(C)c(OC)c3C)[nH]c2c1`, the Pct of control came to 89.4%.

With `Cc1cccc(C(C)c2cnc[nH]2)c1C.Cl` (stereo not drawn) [S3060], the Pct of control came out at 91.6%. `CN(C)CCOC(C)(c1ccccc1)c1ccccn1.O=C(O)CCC(=O)O` (stereo not drawn) returned a Pct of control of 101%. Turning to `Cc1cc(C(C#N)c2ccc(Cl)cc2)c(Cl)cc1NC(=O)c1cc(I)cc(I)c1O` (stereo not drawn), the Pct of control is listed as 45.2%. Then `Cc1cc2c(C(=O)NC[C@H](C)c3ccccc3)c(O)c(O)cc2c(O)c1-c1c(C)cc2c(C(=O)NC[C@H](C)c3ccccc3)c(O)c(O)cc2c1O`, with 36.8%. Take `CC(C)(Oc1ccc(CCNC(=O)c2ccc(Cl)cc2)cc1)C(=O)O`: the Pct of control is on record as 96.7%. Regarding `Cc1ccc(CNc2ncnc3ccc(-c4ccc(CO)o4)cc23)o1`, the Pct of control was found to be 69.2%. As for `CCCCCCNC(=O)n1cc(F)c(=O)[nH]c1=O`, the figure is 110%.

`CNC(=O)c1cc(Oc2ccc(NC(=O)Nc3ccc(Cl)c(C(F)(F)F)c3)cc2)ccn1.Cc1ccc(S(=O)(=O)O)cc1` registered a Pct of control of 69.1%. As for `CN(C)CC(c1ccc(O)cc1)C1(O)CCCCC1` (stereo not drawn), the figure is 98.6%; as for `c1ccc(CNc2nc(NCc3ccccc3)c3ccccc3n2)cc1`, 74.5%. As for `COc1ccc(-c2ccc3ncc4c(c3c2)n(-c2ccc(N3CCNCC3)c(C(F)(F)F)c2)c(=O)n4C)cn1.O=C(O)C=CC(=O)O`, the figure is 45%; as for `O=c1c(O)c(-c2ccc(O)cc2)oc2cc(O)cc(O)c12`, 75.1%. Then `CC(=O)O.CC(=O)O.CCC(C)CC(C)CCCCCCCCC(=O)NC1CC(O)C(NCCN)NC(=O)C2C(O)CCN2C(=O)C(C(O)CCN)NC(=O)C(C(O)C(O)c2ccc(O)cc2)NC(=O)C2CC(O)CN2C(=O)C(C(C)O)NC1=O` (stereo not drawn), with 114%; and `CC1CN(CC(=O)Nc2ccc3c(c2)Cc2cccc(-c4cc(=O)cc(N5CCOCC5)o4)c2S3)CC(C)O1` (stereo not drawn), with 82.7%.

On to `Cc1nc(NC(=O)N2CCCC2C(N)=O)sc1-c1ccnc(C(C)(C)C(F)(F)F)c1` (stereo not drawn), for which the Pct of control amounted to 108%. Take `Cc1cc(OCc2nnc(SC3CCCC3)n2-c2cccnc2)ccc1-c1ccc(S(C)(=O)=O)cc1`: the Pct of control is 94.4%. Take `CS(=O)(=O)c1cccc(CNc2nc(Nc3ccc4c(c3)CCC(=O)N4)ncc2C(F)(F)F)c1`: the Pct of control was found to be 34%. Compound `CC(NC(=O)C(C#N)=Cc1cccc(Br)n1)c1ccccc1` (stereo not drawn) registered a Pct of control of 24.1%. The compound `CC(C)NC[C@H](O)COc1ccc(CCOCC2CC2)cc1.Cl` [S4085] returned a Pct of control of 94.4%. Then `Cl.Cn1c(CCCC(=O)O)nc2cc(N(CCCl)CCCl)ccc21`, with 99.1%.

Turning to `O=C(OC1Cc2c(O)cc(O)cc2OC1c1cc(O)c(O)c(O)c1)c1cc(O)c(O)c(O)c1` (single isomer, unassigned; (-)), the Pct of control is listed as 32.5%.

For `CCn1cc(C(=O)O)c(=O)c2ccc(C)nc21`, the Pct of control is 103%. `CCOc1cc(N)c(Cl)cc1C(=O)NCC1CN(Cc2ccc(F)cc2)CCO1.O=C(O)CC(O)(CC(=O)O)C(=O)O` (stereo not drawn) showed a Pct of control of 96.8%.

Take `O=C(COc1cccc2c(=O)[nH]ccc12)c1ccccc1`: the Pct of control worked out at 89.7%. Then `CN(C)C1C(=O)C(C(N)=O)=C(O)C2(O)C(=O)C3=C(O)c4c(O)cccc4C(C)(O)C3C(O)C12` (stereo not drawn), with 90.8%.
